Reference: PubChem BioAssay
Values joined by “and” are separate entries in the source; they are usually repeats but may differ in a detail not shown here. Equal values may be shown once. Active and inactive are the calls of the source.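 Rule for the calls, unless noted: active = compounds whose cell count with miR-34 switched on is under 0.7 times the count with it off; inactive = the rest.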

Legend:
[1] = viability loss with induced miR-34 in A549 – imaging, A549 dox-inducible miR-34, nuclei and caspase counts, primary screen (AID 1347080); conditions: A549 miR-34 inducible, Hoechst nuclei count, 48 h; note: test concentration not given here
[2] = MELAS cybrid and Rieske KO viability enhancers – cell-based, MELAS cybrids, Rieske KO mouse fibroblasts, CellTiter-Glo, primary screen (AID 1508586;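 active = mean z-score across replicates of 1.96 or higher in either the MELAS or the Rieske mutant cell line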;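 note: test concentration not given here; z relative to plate mean and SD of compound and empty wells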); conditions: low glucose
[3] = galactose survival enhancers in mitochondrial complex I cybrids – cell-based, galactose medium, ATP luminescence, primary screen (AID 1645843;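 active = z-score of at least 1.8 in each of two replicates, scored against plate mean and spread of sample wells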;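 note: positive z means more ATP and so rescue of galactose-driven cybrid death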); conditions: complex I mutant cybrid cells, 72 h, stronger effect = higher value
[4] = stronger effect = lower value, cell number ratio, induced over uninduced
[5] = measured here: relative caspase fold change +Dox/-Dox
[6] = measured here: total cells with miR-34 induction, stronger effect = lower value
[7] = measured here: total cells without miR-34 induction
[8] = MELAS cybrid survival, CellTiter-Glo 48 h, stronger effect = higher value
[9] = Rieske KO mouse fibroblast survival, CellTiter-Glo 72 h

Row | SMILES | fold change [1, 4] | fold change [1, 5] | cell count [1, 6] | cell count [1, 7] | z-score [2, 8] | z-score [2, 9] | z-score [3]
1 | Cc1ncc(-c2cc(C(=O)N(C)Cc3csc(C)n3)c3ccc(F)cc3n2)cn1 | 0.883 (inactive) | 2.05 | 8360 | 9470 | -0.361 (inactive) | -0.299 | -0.38 (inactive)
2 | CCNC(=O)c1cccnc1N1CCN(c2ccc(Cl)cc2)CC1 | 0.873 (inactive) | 0.821 | 7830 | 8970 | -0.247 | 2.02 | 0.35 (inactive)
3 | Cc1nsc(NC(=O)N2CCCC(C)(O)C2)n1 (stereo not drawn) | 0.901 (inactive) | 0.878 | 9190 | 10200 | -0.195 (inactive) | -0.423 | -0.565 (inactive)
4 | Cc1cc2nc3[nH]c(=O)[nH]c(=O)c3nc2cc1C | 0.917 (inactive) | 0.188 | 7820 | 8530 | 1.63 (inactive) | 0.292 | 0.825 (inactive)
5 | CCN(CC)C(=O)c1c(NC(=O)c2cccs2)sc2c1CCCC2 | 1.02 (inactive) | 0.802 | 1650 | 1620 | 0.194 (inactive) | 0.0357 | -0.49 (inactive)
6 | O=C(NN=Cc1cc(Br)c(O)c(Br)c1O)c1cccc(Br)c1 | 0.911 (inactive) | 0.461 | 2930 | 3220 | 1.44 (inactive) | 0.907 | -2.57 (inactive)
7 | CCN(CC)S(=O)(=O)c1cc(C(=O)Nc2ccccc2C(=O)O)ccc1Br | 0.904 (inactive) | 0.416 | 8290 | 9170 | -0.577 (inactive) | 0.639 | 0.82 (inactive)
8 | CCCCCC(O)C=CC1C(O)CC(=O)C1CCCCCCC(=O)O (stereo not drawn) | 0.973 (inactive) and 0.918 (inactive) | 0.603 and 0.896 | 9870 and 7520 | 10100 and 8190 | -0.372 (inactive) | 0.491 | 0.865 (inactive)
9 | Cc1sc2ncnc(-c3cccc4cccnc34)c2c1C | 0.871 (inactive) | 1.66 | 8110 | 9310 | -0.544 (inactive) | -0.845 | 0.64 (inactive)
